Autophagy HCS – alters autophagy in cells; MEF GFP-LC3 puncta imaging; test concentration mostly 10 µM; calls only at 10 µM (by protocol); 190,000 compounds, 0.98% hits; AID 463193;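 active = percentage of spot-positive cells more than 3 SD above its plate mean, without a fluorescence outlier flag or 80% toxicity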;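 also: spot-positive cell cutoff set from DMSO-treated cells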
WT yeast gro inh – growth inhibition of WT yeast, mitochondrial fusion screen. mitochondrial fusion phenotypic screen, WT strain. inhibition, % at 10 µM. 190,000 compounds, 2.1% hits. AID 1362; in the data active = inhibition above about 58%; tested in S. cerevisiae
Ins promoter up – MIN6 insulin promoter up-regulation; 190,000 compounds, 0.3% hits; MIN6 insulin promoter-GFP reporter, high-content imaging; active compounds read high; z-score at 5 µM;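 active = z-score above 3 at 5 µM with at least 500 cells counted in the well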
Insulin prom inh – TRM-6 insulin promoter activity inhibition | inhibition, % at 2 µM | 130,000 compounds, 0.9% hits | TRM-6 cells (human fetal islet line), insulin promoter-eGFP reporter, imaging; reporter expression induced with tamoxifen;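 active = inhibition above the mean plus 3 SD, with well images judged a real hit on visual review, cut at about 60% in these data, passing the limit was not always enough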
Lmaj promast – Leishmania major promastigote growth inhibition. inhibition, % at 10 µM. 200,000 compounds, 9% hits. Leishmania major promastigotes, resazurin fluorescence viability; in the data active = inhibition above about 50%;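 also: promastigotes grown with compound for 44 hours at 28 °C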
L major 1uM – blocks Leishmania major promastigote growth at 1 uM, repeat screen | 1,100 compounds, 13% hits | L. major promastigote growth, resazurin fluorescence, 48 h | shares compounds with Lmaj promast | inhibition, % at 1 µM;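 active = inhibition above about 50% in both repeat tests, limit read from the data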
* hit, by the source's call; i = inactive; ? = inconclusive; nt = no result given; + = active, no number. Only some compounds are listed: those with a hit (about 11% of all), similar ones and a draw of the others.

SMILES	Autophagy HCS	WT yeast gro inh	Ins promoter up	Insulin prom inh	Lmaj promast	L major 1uM
Cc1cc2nc(SCCOC(=O)Nc3ccccc3)nc(C)c2cc1C	i	12	-0.02	8	66*	-14
Cc1cccc(COCC(CC(C)C)N2CCN(C(=O)c3ccc(C(C)(C)C)cc3)CCC2=O)c1 (centres undefined)	i	84*	nt	-30	58*	-8
CCCCCOc1ccc(Br)cc1/C(C)=N/NC1=NCCN1	+	70	-5.2	i	100*	35
CCN1/C(=C/C=C/c2oc3ccc4ccccc4c3[n+]2CC)Oc2ccc3ccccc3c21	?	76	nt	nt	100*	101*
COc1ccccc1N1CCN(C2CC(=O)N(C)C2=O)CC1 (centres undefined)	i	-12	0.04	nt	3	nt
CCO[C@H]1OC(C(=O)N2CCN(Cc3ccc4c(c3)OCO4)CC2)=C[C@@H](c2ccccc2)[C@@H]1CCCO	i	-3	-0.05	nt	18	nt
COc1cc2c(cc1OC)CN(C(=O)CC1CC3CCC1C3)CC2 (centres undefined)	i	19	-0.84	-41	6	nt
Oc1ccccc1-c1nc(/C=C/c2ccccc2)nn1-c1ccccc1	i	64*	-0.24	23	98*	6
CN(C)S(=O)(=O)c1cc(NC(=O)COC(=O)CCSc2ccc(Cl)cc2)ccc1Cl	i	-1	0.02	8	-3	nt
C=CCC(C(=O)OC)(C(=O)OC)c1ccc([N+](=O)[O-])cc1[N+](=O)[O-]	i	7	0.24	nt	10	nt
CSc1nc(NC(C)(C)C)nc(N2CCOCC2)n1	i	19	-1.1	38	-1	nt
O=c1cc(N2CCCCC2)nc2n1CCCS2	i	-2	-0.15	27	71*	-3
C[N+]1(C2CCC3CCCC2C3O)CCCC1 (centres undefined)	i	6	-0.16	1	65*	-12
CCOc1ccccc1NC(=O)C(=O)N/N=C/c1cc(Br)ccc1O	i	-4	-0.49	nt	100*	-38
CCOC(=O)C1=C(c2ccccc2)O/C(=C(/C#N)C(F)(F)F)S1	+	21	-0.89	-14	74*	9
CCN(CC)C(=O)C12CC3CC(CC(Br)(C3)C1)C2	i	-6	-0.31	3	-8	nt
Cc1ccc(-n2cc(CNCC3CC(=O)N(C4CC4)C3)c(-c3cccc(C)c3)n2)cc1 (centres undefined)	i	9	-0.43	nt	20	nt
O=C(O)CCC(=O)NCc1c(Cl)cccc1Sc1ccc(Cl)cc1	nt	nt	-0.61	nt	nt	nt
O=C(CC1NCCN(Cc2ccccc2)C1=O)Nc1ccccc1 (centres undefined)	nt	nt	-0.18	nt	nt	nt
Fc1cccc(NC(=S)NCc2ccccc2Cl)c1	nt	nt	-0.15	nt	nt	nt
CCCCCCC1CC(CSC(=N)N)OC1=O (centres undefined)	i	-10	-0.36	-52	100*	3
COC(=O)[C@@H]1CC[C@H](C)[C@@H](c2ccc(C)cc2)N1C(=O)c1ccc(/C=N/O[C@@H](C)CN2CCCCc3nc(C)c(C)cc32)cc1	i	75*	-1.5	0	100*	-8
Cc1ccc(S(=O)(=O)NC(C)(C)CSc2nnc(Nc3ccccc3)s2)cc1	i	-11	-0.58	8	100*	-6
CC12CN3CCN(CC(C3)/C1=N\NC(=O)Nc1cccc(Cl)c1)C2	i	-10	0.4	nt	6	nt
CC(=O)c1ccccc1NS(=O)(=O)c1c(C)nn(-c2ccccc2)c1C	i	3	nt	-7	96*	43
SMILES	Autophagy HCS	WT yeast gro inh	Ins promoter up	Insulin prom inh	Lmaj promast	L major 1uM
Nc1nc2c(F)c(F)c(F)cc2s1	i	17	-0.29	nt	-11	nt
CCOc1ccc(S(=O)(=O)NC(C)(C)C)cc1-c1nc2c(C(C)(C)C)nn(C)c2c(=O)[nH]1	i	10	-1.9	-17	71*	4
CCCN(CCC)S(=O)(=O)c1ccc(C(=O)Nc2nnc(COC)o2)cc1	i	-22	0.11	nt	-5	nt
CCC(C)(C)NC(=O)c1ccc(S(=O)(=O)N(C)c2ccccc2OC)cc1	i	20	-0.16	42	38	nt
CN1/C(=C\C=C(C#N)C#N)C(C)(C)c2ccccc21	i	-20	-0.55	-65	-3	nt
Cc1ccc(/C=C/S(=O)(=O)NCC(=O)OCC(=O)N2CC(=O)Nc3ccccc32)cc1	nt	nt	0.14	nt	nt	nt
CCOC(=O)Nc1ccc2c(c1)Nc1ccccc1S2	i	13	1.2	nt	67*	-15
Cc1nn(C)c(C)c1/C=N/N=C1\CCC2C3CCc4cc(O)ccc4C3CCC12C (centres undefined)	i	5	-0.48	-91	98*	2
Cc1cc(C)c(/C=N/n2c(C)cc(C)c(C#N)c2=O)c(C)c1	i	23	?	25	73*	20
O=C(c1ccccc1-c1ccccc1)N1CCCCC1	i	-2	0.79	nt	7	nt
CCOC(=O)Nc1ccc2c(c1)N(C(=O)N1CCN(C)CC1)c1ccccc1S2	i	52	-0.31	nt	84*	10
